Source: PubChem BioAssay (National Center for Advancing Translational Sciences (NCATS))
Shown are actives, neighbours in structure and some others; about 11% of the full set was active somewhere.
HPGD inh = HPGD (human) dehydrogenase inhibition; purified HPGD, NADH fluorescence kinetic, PGE2 substrate; P15428; 150,000 tested, 4.3% active; Potency, µM, usual class: inhibitors; active = well fitted inhibition curve with a large enough effect, not every such curve was filed as active; inconclusive = small, poorly fitted or top-dose-only effect, or another doubt; inactive = no such curve, though single readings can be large or run the other way
Target sequence (P15428 whole entry, looked up): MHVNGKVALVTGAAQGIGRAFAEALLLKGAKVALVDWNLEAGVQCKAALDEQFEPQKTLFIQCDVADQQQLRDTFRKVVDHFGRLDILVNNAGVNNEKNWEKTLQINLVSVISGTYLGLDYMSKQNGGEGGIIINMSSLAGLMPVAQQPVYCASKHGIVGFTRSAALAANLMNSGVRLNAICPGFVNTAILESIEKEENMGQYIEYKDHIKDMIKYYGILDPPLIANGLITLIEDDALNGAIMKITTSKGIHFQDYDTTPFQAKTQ
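NADH formation kinetics: reaction with 30 uM PGE2 and 1 mM NAD+ (final), 20 nM enzyme, Tris-HCl pH 8 with Tween 20, after 15 min compound preincubation at room temperature. Fluorescence change, last versus first of five reads.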
PNC assembly inh = blocks assembly of the perinucleolar compartment | 140,000 tested, 3.1% active | activity change (PNC), negative = inhibition, % at 10 µM | PC3M PTB-GFP, PNC prevalence imaging, 16 h; hits give low values;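 active = readout at or below -70, meaning at least 70% loss of cells showing the perinucleolar compartment, a nuclear body marking cancer cells; inconclusive = readout between -30 and a set limit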
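Read-out is percentage of cells bearing a perinucleolar compartment, from automated 20x imaging of fixed, Hoechst-stained PC3M PTB-GFP cells. Cells were seeded 4 h, then exposed 16 h to compound (23 nl of library stock) in duplicate plates.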
IMPase cell inh = IMPase inhibition in cells. P97697. CHO-M1 cells, IP1 accumulation, HTRF TR-FRET ratio. inhibition (IP1 accumulation), % at 46.1 µM. 120,000 tested, under 10 active; active = well fitted curve in the direction sought with a large enough effect in the signal ratio, not every such curve was filed as active; inconclusive = small, poorly fitted or top-dose-only effect, or a change in a side signal; inactive = no such curve, though single readings can be large or run the other way; the % refers to the signal ratio;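 note: cells stimulated with carbachol in lithium chloride buffer; higher means more IMPase inhibition seen as more IP1 and lower FRET ratio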
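Cellular IMPase inhibition is scored as a rise in cytosolic IP1, detected by competitive TR-FRET between d2-labelled IP1 and a europium anti-IP1 antibody. M1-expressing CHO cells were stimulated with carbachol for 30 min at 37C, with lithium (50 mM LiCl) present in the buffer.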
ALDH1A1 inh = ALDH1A1 (human) enzyme inhibition; P00352; Purified ALDH1A1, NADH fluorescence, propionaldehyde substrate; Potency, µM (doses to about 75.3 µM), usual class: inhibitors; 220,000 tested, 7.3% active; active = well fitted inhibition curve with a large enough effect, not every such curve was filed as active; inconclusive = small, poorly fitted or top-dose-only effect, or another doubt; inactive = no such curve, though single readings can be large or run the other way
IMPase Li cell = membrane-permeable IMPase blocker, potentiated with lithium; 210,000 tested, 0.35% active; Potency, µM (titrated, usually from 59.4 µM), usual class: inhibitors; CHO-M1 cells, IP1 TR-FRET (IP-One), carbachol + lithium;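 note: IP1 builds up when IMPase is blocked and the TR-FRET signal falls; nearly all actives have a fitted effect of over 50% in size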
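Test compounds were applied to CHO-M1 cells previously cultured for 16–30 h at 2000 per well. A small lithium amount accompanied them; after 30 min at 37C, IP1 was quantified by TR-FRET.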
NPSR antagonist = antagonists of human neuropeptide S receptor cAMP signaling | AID 1461 | CHO-NPSR cells, cAMP TR-FRET, antagonist mode | 220,000 tested, 1% active | Potency, µM (titrated, usually from 38.3 µM), actives largely listed as inhibitors; note: nearly all actives have a fitted effect of over 50% in size
Target sequence (Q6W5P4 whole entry, looked up): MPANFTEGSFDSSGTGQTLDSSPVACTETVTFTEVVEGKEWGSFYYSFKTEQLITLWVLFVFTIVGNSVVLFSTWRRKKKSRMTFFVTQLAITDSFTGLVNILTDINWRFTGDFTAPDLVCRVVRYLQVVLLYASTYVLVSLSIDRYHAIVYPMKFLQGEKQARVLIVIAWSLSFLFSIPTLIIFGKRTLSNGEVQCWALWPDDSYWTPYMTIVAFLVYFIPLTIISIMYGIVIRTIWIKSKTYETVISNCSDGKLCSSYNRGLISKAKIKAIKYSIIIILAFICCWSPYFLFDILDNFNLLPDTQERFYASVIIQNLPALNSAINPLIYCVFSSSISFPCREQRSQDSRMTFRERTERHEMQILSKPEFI
Hits are given with their value; [ ] = another dose, or the depositor's remark. Unless noted, calls come from the whole dose curve; as a rule, active = well fitted curve in the direction sought with a large enough effect; inconclusive = small, poorly fitted or top-dose-only effect, or another doubt; inactive = no such curve, though single readings can be large; an effect the other way counts as inactive or inconclusive.

For CCOC(=O)C1CCCN(C(=O)c2cn(CC(C)C)c(=O)c3cc(OC)c(OC)cc23)C1 (stereo not given) the results were HPGD inh inactive, PNC assembly inh -100.0, IMPase cell inh inactive, ALDH1A1 inh inconclusive, IMPase Li cell inactive and NPSR antagonist inactive.
Screening CCNc1sc(C(=O)c2cccs2)c(N)c1-c1nc2ccccc2s1 returned HPGD inh inactive, PNC assembly inh inactive, IMPase cell inh inactive, ALDH1A1 inh inconclusive, IMPase Li cell inactive and NPSR antagonist inconclusive.
`Cc1cccc(NC(=O)CSc2ccc(-c3ccccn3)nn2)c1C` gave ALDH1A1 inh inactive, IMPase Li cell inactive and NPSR antagonist inactive.
CCc1nc(SCC(=O)c2cc(C)ccc2C)n[nH]1 was read as HPGD inh 40µM, PNC assembly inh inconclusive, IMPase cell inh inactive, ALDH1A1 inh inconclusive, IMPase Li cell inactive and NPSR antagonist inactive.
Screening Cc1ccc(N(Cc2cc3cc(C)ccc3[nH]c2=O)S(=O)(=O)c2ccccc2)cc1 returned HPGD inh inactive, PNC assembly inh inactive, IMPase cell inh inactive, ALDH1A1 inh inactive, IMPase Li cell inactive and NPSR antagonist inactive.
For O=C(NCc1ccccn1)c1cccc(NS(=O)(=O)c2cccc(F)c2)c1 the results were HPGD inh inactive, PNC assembly inh inconclusive, ALDH1A1 inh 14.1µM, IMPase Li cell inactive and NPSR antagonist inactive.
For Cc1cc(C(=O)CSc2ccc(Cl)cc2)cc(C)c1OC(=S)N(C)C the results were HPGD inh inactive, PNC assembly inh inconclusive, IMPase cell inh inactive, ALDH1A1 inh inactive, IMPase Li cell inactive and NPSR antagonist inconclusive.
Screening CCN=c1scc(C)n1/N=C/c1ccc(O)c(O)c1O returned HPGD inh 7.1µM, PNC assembly inh inactive, IMPase cell inh inconclusive, ALDH1A1 inh 10µM, IMPase Li cell inactive and NPSR antagonist inactive.
COc1ccc(NC(C)=O)cc1NC(=O)CN1CCN(S(=O)(=O)c2ccc(C(C)C)cc2)CC1 was read as HPGD inh inactive, PNC assembly inh inactive, IMPase cell inh inactive, ALDH1A1 inh inactive, IMPase Li cell inactive and NPSR antagonist inactive.
`COc1ccc(S(=O)(=O)N2CCCC2)c(Cl)c1Cl` gave ALDH1A1 inh inconclusive, IMPase Li cell inactive and NPSR antagonist inactive.
CC(C)c1ccc(C2CC(=O)N3CN(Cc4ccco4)CSC3=C2C#N)cc1 (stereo not given) was read as HPGD inh 15.8µM, PNC assembly inh inactive, IMPase cell inh inactive, ALDH1A1 inh 14.1µM, IMPase Li cell inactive and NPSR antagonist inactive.
For C/C(=N\Nc1ccc([N+](=O)[O-])cc1)c1ccc(N)cc1 the results were HPGD inh inactive, PNC assembly inh inactive, IMPase cell inh inactive, ALDH1A1 inh inconclusive, IMPase Li cell inactive and NPSR antagonist inactive.
`COc1ccc(NC(=O)c2cc([N+](=O)[O-])ccc2N2CCN(C)CC2)cc1` gave ALDH1A1 inh inconclusive, IMPase Li cell inactive and NPSR antagonist inactive.
For CCN1CCN(c2cc(C)c3cc(NC(=S)N4CCN(c5ccccc5F)CC4)ccc3n2)CC1 the results were ALDH1A1 inh 12.6µM, IMPase Li cell inactive and NPSR antagonist inactive.
For O=C(NCc1ccc(F)cc1)c1cc2sccc2n1Cc1ccc(F)cc1 the results were HPGD inh inconclusive, PNC assembly inh inactive, IMPase cell inh inactive, ALDH1A1 inh inconclusive, IMPase Li cell inactive and NPSR antagonist inconclusive.
For COC(=O)COc1cc(Br)c(/C=C2/SC(=O)N(CC(=O)N3CCCC3)C2=O)cc1OC the results were HPGD inh inactive, PNC assembly inh inactive, IMPase cell inh inactive, ALDH1A1 inh 20µM, IMPase Li cell inactive and NPSR antagonist inactive.
Cc1ccc2c(c1)C(=O)C(=O)N2CC(=O)Nc1ccccc1NC(=O)c1ccccn1 was read as NPSR antagonist inactive.
Screening Oc1ccc(/C=N/Nc2ncnc3c2ncn3Cc2ccccc2)cc1O returned HPGD inh 25µM, PNC assembly inh inactive, ALDH1A1 inh inconclusive, IMPase Li cell inactive and NPSR antagonist inactive.
`CC(NC(=O)c1ccccc1Br)c1nnc(SCc2ccc([N+](=O)[O-])cc2)n1C` (stereo not given) gave HPGD inh inactive, PNC assembly inh inactive, IMPase cell inh inactive, ALDH1A1 inh inactive, IMPase Li cell inactive and NPSR antagonist inactive.
`O=C(CCCSc1nnnn1-c1ccccc1)c1ccc(F)cc1` gave HPGD inh inactive, PNC assembly inh inactive, IMPase cell inh inactive, ALDH1A1 inh 1.3µM, IMPase Li cell inactive and NPSR antagonist inactive.
`NNC(=O)c1cccc(COc2ccccc2Br)c1` gave HPGD inh inactive, PNC assembly inh inactive, IMPase cell inh inactive, ALDH1A1 inh 3.55µM, IMPase Li cell inactive and NPSR antagonist inactive.
Cc1ccc(NC2=NCC(=O)N2Cc2ccc3c(c2)OCO3)c(C)c1 was read as HPGD inh inactive, PNC assembly inh -100, IMPase cell inh inactive, ALDH1A1 inh inactive, IMPase Li cell inactive and NPSR antagonist inactive.
COc1ccc(-c2cc(=O)c3cc(OC)ccc3o2)cc1 was read as HPGD inh inconclusive, ALDH1A1 inh inconclusive, IMPase Li cell inconclusive and NPSR antagonist inactive.
`O=C(OCc1ccccc1)c1cn(-c2ccccc2)nc1-c1ccncc1` gave HPGD inh inconclusive, PNC assembly inh inactive, IMPase cell inh inactive, ALDH1A1 inh 20µM, IMPase Li cell inactive and NPSR antagonist inconclusive.
`COc1ccc(CN(Cc2ccc(C(=O)O)cc2)C(=S)Nc2ccccc2F)cc1OC` gave ALDH1A1 inh 12.6µM, IMPase Li cell inactive and NPSR antagonist inactive.
CC(C)(C)SCCNC(=O)/C=C/c1cccc([N+](=O)[O-])c1 was read as HPGD inh inactive, PNC assembly inh inactive, ALDH1A1 inh 14.1µM, IMPase Li cell inactive and NPSR antagonist inactive.
For CCCN1C2CCCC1CC(NC(=O)c1ccccc1F)C2 (stereo not given) the results were HPGD inh inactive, PNC assembly inh inactive, IMPase cell inh inactive[1.84 µM], ALDH1A1 inh inactive, IMPase Li cell inactive and NPSR antagonist inactive.
For Cc1ccc(C)c(Cn2nnc3c(=O)[nH]c(C4CCN(C(=O)c5cccs5)CC4)nc32)c1 the results were HPGD inh 0.56µM, PNC assembly inh inactive, IMPase cell inh inactive, ALDH1A1 inh inactive, IMPase Li cell inactive and NPSR antagonist inconclusive.
Screening COc1cccc(CNC(=O)C2CCCN(S(C)(=O)=O)C2)c1 (stereo not given) returned HPGD inh inactive, PNC assembly inh inactive, IMPase cell inh inactive, ALDH1A1 inh inactive, IMPase Li cell inactive and NPSR antagonist inactive.
